# Compound activity as filed in PubChem.
# Rows were chosen to be rich in hits. Some 4.2% of all compounds tested hit in one or more screens of this group.
# BJeLR lethal: BJeLR cell viability loss | BJeLR (HRASV12) viability, CellTiter-Glo ATP luminescence, 48 h | inhibition, % (no concentration beside the values) | hit rate 0.17% among 300,000 | AID 1554; in the data active = inhibition above about 50%
# RecA splice inh: Mtb RecA intein splicing inhibition; P9WHJ3; cell-free RecA intein splicing, fluorescence; inhibition, % (concentration not given with the values); hit rate 0.75% among 290,000; AID 2221; in the data active = inhibition above about 30%;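 also: 0% = vehicle wells and 100% = reference inhibitor control wells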
# FBA Mtb inh: inhibits M. tuberculosis FBA enzyme. P9WQA3. purified M. tuberculosis FBA, fluorescence read-out. inhibition, % at 1 µM. hit rate 2.3% among 360,000. AID 588726;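 also: 0% = vehicle and 100% = reference inhibitor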
# Target sequence (P9WQA3 whole entry, looked up): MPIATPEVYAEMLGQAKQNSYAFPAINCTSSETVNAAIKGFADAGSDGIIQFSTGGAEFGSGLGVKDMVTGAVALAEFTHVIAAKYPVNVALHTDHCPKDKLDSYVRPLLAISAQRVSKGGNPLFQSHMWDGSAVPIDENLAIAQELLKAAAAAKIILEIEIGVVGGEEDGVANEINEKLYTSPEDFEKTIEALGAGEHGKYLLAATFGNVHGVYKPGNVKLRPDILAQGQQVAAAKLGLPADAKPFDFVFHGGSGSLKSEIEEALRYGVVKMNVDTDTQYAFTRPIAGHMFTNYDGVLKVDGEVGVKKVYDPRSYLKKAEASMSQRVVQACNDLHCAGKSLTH
# PrPC TRFRET: cell surface PrPC inhibition, primary TR-FRET screen; hit rate 0.43% among 370,000; inhibition, % at 13.8 µM; TR-FRET read-out; in the data active = inhibition above about 24%; also: 0% = median of the test wells and 100% = reference compound wells
# GDH-TPI counter-1: counter-screen for M. tuberculosis FBA inhibitors: GDH-TPI coupled enzymes; GDH-TPI coupled enzyme counterscreen, NADH absorbance; inhibition, % at 4.8 µM; hit rate 1.2% among 360,000; AID 588335; in the data active = inhibition above about 30%;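 also: 0% = DMSO wells and 100% = wells lacking the enzyme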
# Mtb FBA confirm: Mtb FBA inhibition, confirmed. purified M. tuberculosis FBA, fluorescence read-out. shares compounds with FBA Mtb inh. inhibition, % at 1 µM. hit rate 78% among 5,600. AID 651616;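 also: 0% = vehicle wells and 100% = reference inhibitor wells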
# GDH-TPI counter-2: counter-screen for M. tuberculosis FBA inhibitors: GDH-TPI coupled enzyme inhibition; shares compounds with FBA Mtb inh; AID 652141; GDH-TPI coupled enzyme counterscreen, fluorescence; inhibition, % at 1 µM; hit rate 81% among 5,600; in the data active = inhibition above about 10%
# GDH-TPI dose: counter-screen for M. tuberculosis FBA inhibitors: GDH-TPI dose response. GDH-TPI coupled enzyme assay, fluorescence, artifact counterscreen. shares compounds with FBA Mtb inh. hit rate 79% among 170. AID 652145. IC50, µM; call rule not given here
# An asterisk follows results filed as active; . = no result shown; + = active, no number. Rule as the data show it, unless noted: active = inhibition above about 27%; inactive = the rest.
SMILES,BJeLR lethal,RecA splice inh,FBA Mtb inh,PrPC TRFRET,GDH-TPI counter-1,Mtb FBA confirm,GDH-TPI counter-2,others
CCC1(CC)Cc2ccccc2-c2nc(NCCCO)[nH]c(=O)c21,-4.7,2.9,58.6*,4.0,7.7,+,+,
O=C(c1ccc(=O)oc1)N1CCOCC1,10.7,2.2,10.8,5.5,22.5,.,.,
Cc1ccccc1CC(=O)Nc1ccc2c(C)cc(=O)oc2c1,21.1,-1.2,93.7*,3.0,2.6,7.0,7.0,
O=C1NC(c2ccc(Br)cc2)c2c(-c3ccccc3)n[nH]c21 (stereo not given),.,.,.,2.9,.,.,.,
COC(=O)c1cc2c(c3c4cc(C)ccc4n(S(=O)(=O)c4ccc(OC)cc4)c13)C(=O)N(Cc1ccccc1OC)C2,.,.,.,-0.1,.,.,.,
COc1ccc(CN(C)C(=O)C2CCCN(c3nc4ccccc4o3)C2)cc1 (stereo not given),.,.,.,0.6,.,.,.,
OCCSc1nc(-c2ccccc2)nc2ccc(F)cc12,-1.3,3.9,1.4,12.8,14.0,.,.,
CCOC(=O)C1CCN(C(=O)COc2ccc3c(C)cc(=O)oc3c2)CC1,-3.5,0.0,34.9*,9.5,5.0,148.0*,135.8*,
CCC(NC(=O)CCCN1C(=O)COc2ccc(C)cc21)c1ccccc1 (stereo not given),.,.,.,-3.1,.,.,.,
Nc1ccc2c(S(=O)(=O)O)cccc2c1S(=O)(=O)O,.,.,52.5*,3.6,16.8,75.6*,80.8*,
O=C(Nc1ccc(N2CCOCC2)cc1)c1cc2c(s1)CCCC2,1.3,2.4,-1.7,23.8,15.5,.,.,
CCCCCCCCN1C(=O)[C@@H](CC(=O)NCCCCc2ccccc2)C[C@@]2(C(=O)OC)C1=C[C@H](C1CCCC1)O[C@@H]2C,.,.,.,-2.3,.,.,.,
N#Cc1nc(COc2ccccc2)oc1N1CCCCCC1,2.2,3.4,-2.7,4.4,1.4,.,.,
Cc1cc(=O)oc2cc(OCC(=O)NCCN3CCOCC3)ccc12,-9.3,-3.6,12.7,0.2,2.3,.,.,
CCCc1cc(=O)[nH]c(SCC(=O)Nc2sc3c(c2C#N)CCC(C)C3)n1 (stereo not given),-4.0,-1.6,37.4*,0.3,4.4,98.8*,73.4*,
N#C/C(=C\c1c(Oc2ccc(Cl)cc2)nc2ccccn2c1=O)C(=O)NC1CCS(=O)(=O)C1 (stereo not given),9.0,-90.1,86.2*,-9.7,7.7,+,181.7*,
CC(=O)c1sc(Nc2nc3ccc(F)cc3s2)nc1C,6.5,-1.3,27.2*,-0.8,4.4,+,161.4*,
COc1cc(-n2c(C)nc3cc(C(=O)N4CC(C)CC(C)C4)ccc32)cc(OC)c1OC (stereo not given),.,.,.,5.4,.,.,.,
Nc1nnc(/C=C/c2ccccc2Cl)s1,2.6,-0.7,28.1*,-6.5,6.4,15.4,-0.3,GDH-TPI dose=3.92*
COc1cc2[nH]c3c(=O)n(CCN4CCOCC4)cnc3c2cc1OC,1.0,0.3,59.6*,4.9,7.7,+,+,
COc1ccc2c(c1)[nH]c1c(=O)n(N)cnc12,-0.5,4.7,4.2,-5.4,0.0,.,.,
CCOC(=O)C1=C(C)OC(N)=C(C#N)C1c1cc2c(cc1[N+](=O)[O-])OCO2 (stereo not given),-5.0,-7.4,32.8*,3.4,8.2,42.1*,26.2*,
COc1cc(-c2[nH]nc3c2C(c2ccoc2)C(C#N)=C(N)O3)cc(OC)c1OC (stereo not given),.,.,-1.1,-0.7,10.3,.,.,
CCOC(=O)c1[nH]c2ccc(OC)cc2c1NC(=O)CCN1CCc2ccccc2C1,0.5,2.8,39.5*,-7.6,6.7,86.9*,83.0*,
O=C(Cc1cc(=O)oc2cc(O)ccc12)N[C@@H](Cc1c[nH]c2ccccc12)C(=O)O,-1.9,-18.9,37.1*,-7.9,17.6,+,160.9*,
SMILES,BJeLR lethal,RecA splice inh,FBA Mtb inh,PrPC TRFRET,GDH-TPI counter-1,Mtb FBA confirm,GDH-TPI counter-2,others
Cc1c(CC(=O)N2C[C@H]3C[C@@H](C2)c2cccc(=O)n2C3)c(=O)oc2cc3occ(C(C)(C)C)c3cc12,6.7,-0.1,13.5,-8.1,7.8,.,.,
O=C(NC1CCCCN(Cc2cccc(Cl)c2)C1=O)c1ccc(COc2ccccc2)cc1 (stereo not given),.,.,.,23.9,.,.,.,
Cc1cc(C)n2cc(CSc3nnnn3-c3ccccc3)nc2n1,-0.9,-0.7,0.2,6.3,-6.8,.,.,
NC(=O)c1ccccc1NS(=O)(=O)Cc1ccc(Cl)cc1,3.9,-0.5,69.8*,3.0,-5.8,-8.6,-7.9,
O=C(NC1CCCCN(Cc2ccc(OC(F)(F)F)cc2)C1=O)c1cccc(C(F)(F)F)c1 (stereo not given),.,.,.,-2.2,.,.,.,
N#Cc1nc(-c2ccc(OCc3ccccc3)cc2)oc1N1CCC(C(N)=O)CC1,5.6,-2.4,24.0,-0.1,10.4,.,.,
O=C(NCCCN1CCN(c2ccc(F)cc2)CC1)Nc1ccccc1,.,.,.,-9.7,.,.,.,
COc1ccc2ccccc2c1C=NNC(=O)c1cc(-c2ccc(C)cc2)n[nH]1,.,.,.,6.0,.,.,.,
Cc1ccc(CSc2nnc(-c3n[nH]c4c3CCC4)n2N)cc1,.,.,.,5.2,.,.,.,
Cc1cc(C)cc(-n2c(C)cc(/C=N/NC(=O)c3ccncc3)c2C)c1,4.5,-2.0,-4.8,-1.3,15.6,.,.,
CC1CCC2(CC1)CCN(CCCOC(=O)NCc1ccc(Cl)cc1)C2=O (stereo not given),.,.,.,12.9,.,.,.,
CCOC(=O)c1[nH]c2ccc(OC)cc2c1NC(=O)CN1CCSCC1,.,.,43.9*,1.0,7.1,67.6*,52.3*,
CCOC(=O)C1C[C@@H](O)C=CC1=O (stereo not given in full),.,.,.,-0.5,.,.,.,
CCOC(=O)N1CCN(C(=O)C(=O)c2cn(CC(=O)N3CCCCCC3)c3ccccc23)CC1,2.4,1.0,1.3,9.4,6.2,.,.,
O=C(Nc1nc2ccccc2s1)c1cc2c(s1)-c1ccccc1OC2,-5.7,-14.6,5.7,0.6,2.0,.,.,
COc1ccc(/C=N/Nc2nnc(Cc3ccc(OC)c(OC)c3)c(=O)[nH]2)cc1OC,-3.2,-5.6,-0.9,9.4,30.5,.,.,
CCCC(=O)Nc1ccc(-c2nc3cc(C)c(C)cc3o2)cc1,6.9,2.1,87.0*,11.1,23.7,40.2*,40.0*,
CSc1nnc(-c2cccn(Cc3cccc(Cl)c3)c2=O)o1,22.2,0.2,87.1*,-5.5,0.9,+,+,
Cc1cccn2c(=O)c(/C=C(\C#N)C(=O)NC3CCS(=O)(=O)C3)c(Oc3ccc(F)cc3)nc12 (stereo not given),9.1,-0.9,31.5*,4.2,-3.0,+,+,
Cc1c(C)c2ccc(OCC(=O)N3CCC(C(=O)O)CC3)cc2oc1=O,-9.5,0.7,102.6*,-6.9,7.8,-5.5,-4.6,
COc1cccc(/C=N\N2CCN(c3ccc(C)cc3)CC2)c1O,.,.,.,1.1,.,.,.,
COC(=O)[C@]12C[C@H](CC(=O)NCCCN3CCCC3=O)C(=O)N(Cc3cccc4ccccc34)C1=C[C@H](C(C)C)O[C@@H]2C1CC1,.,.,.,-11.0,.,.,.,
COc1ccc(-c2nc3cccc(C)n3c2NCC2CCCO2)cc1O (stereo not given),3.8,-103.0,59.4*,-12.0,7.5,134.2*,103.7*,
CCOC(=O)CC[C@H]1CC[C@]2(CCCN(C3CCCCC3)C2)O1,.,.,.,-2.0,.,.,.,
Cc1[nH]n(-c2ccccc2)c(=O)c1-c1ccccc1,-0.6,-5.7,1.2,-1.6,5.1,.,.,
